Measured values as given in PubChem BioAssay (NCI).
About 83,000 compounds went through this panel and 20% of them were active in at least one assay; those are over-represented in the sample as a whole.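 96-well plates, one dose, 48 hours. Percent growth reported; active if below 10.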 Active and inactive are the calls of the source.

Assays:
Experiment in all cases: NCI-60 one-dose screen, 48 h (100 = growth as untreated, 0 = no growth, -100 = all killed)
Settings in all cases: 10 µM unless noted
NCI-H23 lung = system: NCI-H23 lung
NCI-H226 lung = system: NCI-H226 lung
NCI-H322M lung = system: NCI-H322M lung
HOP-62 NSCLC = system: HOP-62 NSCLC
NCI-H460 lung = system: NCI-H460 lung
HOP-92 NSCLC = system: HOP-92 NSCLC
NCI-H522 lung = system: NCI-H522 lung
A549/ATCC NSCLC = system: A549/ATCC NSCLC
786-0 renal = system: 786-0 renal
COLO 205 colon = system: COLO 205 colon

Measured: growth

Oc1ccccc1/C=N/Nc1nc(N/N=C/c2ccccc2O)nc(N2CCOCC2)n1
active: HOP-92 NSCLC -12.8%
inactive: NCI-H23 lung 41.5% | NCI-H226 lung 23.3% | NCI-H322M lung 44.5% | HOP-62 NSCLC 25.7% | NCI-H460 lung 32.5% | NCI-H522 lung 60.9% | A549/ATCC NSCLC 13% | 786-0 renal 30.3% | COLO 205 colon 48%

COc1ccc(-c2ccnc3c(C#N)c(Nc4ccccc4)nn23)cc1OC
inactive: NCI-H23 lung 93% | NCI-H226 lung 62.6% | NCI-H322M lung 91.2% | HOP-62 NSCLC 86.5% | NCI-H460 lung 92.8% | NCI-H522 lung 81.4% | A549/ATCC NSCLC 85.4% | 786-0 renal 85.7% | COLO 205 colon 97.1%
active: HOP-92 NSCLC -0.0748%

C/C(Cc1ccc(Cl)cc1)=C(/c1ccccc1)c1ccc(OCCN)cc1
inactive: NCI-H23 lung 98.2% | NCI-H226 lung 91.4% | NCI-H322M lung 99.8% | HOP-62 NSCLC 108% | NCI-H460 lung 104% | HOP-92 NSCLC 91.6% | NCI-H522 lung 96.1% | A549/ATCC NSCLC 99.1% | 786-0 renal 106% | COLO 205 colon 103%

COC(=O)c1c(C(=O)OC)c2n(CC(=O)Nc3cccc4cccnc34)c3ccccc3n2c1C(=O)c1ccc(C)cc1
inactive: NCI-H23 lung 94.1% | NCI-H226 lung 88% | NCI-H322M lung 99% | HOP-62 NSCLC 96% | NCI-H460 lung 103% | HOP-92 NSCLC 89.7% | NCI-H522 lung 80.5% | A549/ATCC NSCLC 91.2% | 786-0 renal 101% | COLO 205 colon 114%

CC1(C)CC[C@]2(C(=O)O)CC[C@]3(C)C(=CCC4[C@@]5(C)C[C@@H](O)[C@@H]6OC(c7ccccc7O)OC[C@@]6(C)C5CC[C@]43C)C2C1 (stereo not given in full)
inactive: NCI-H23 lung 58.2% | NCI-H226 lung 87% | NCI-H322M lung 40.5% | HOP-62 NSCLC 45.6% | NCI-H460 lung 46% | HOP-92 NSCLC 52% | NCI-H522 lung 53.6% | A549/ATCC NSCLC 27.7% | 786-0 renal 22.2% | COLO 205 colon 29.7%

CC(C)=CCc1c2c(c(O)c3c1O[C@]14C(=C[C@@H]5C[C@H]1C(C)(C)O[C@@]4(C/C=C(/C)C(=O)O)C5=O)C3=O)CC(O)C(C)(C)O2 (stereo not given in full)
inactive: NCI-H226 lung 18.4% | NCI-H322M lung 11.6%
active: NCI-H23 lung -60.3% | HOP-62 NSCLC -19.3% | NCI-H460 lung -33.2% | HOP-92 NSCLC -8.8% | NCI-H522 lung -53.9% | A549/ATCC NSCLC -9.15% | 786-0 renal -39.6% | COLO 205 colon -67%

O=C1NC(=O)/C(=C/c2ccc(OCc3cc4ccccc4nc3Cl)cc2)S1
inactive: NCI-H23 lung 87.1% | NCI-H226 lung 101% | NCI-H322M lung 103% | HOP-62 NSCLC 105% | NCI-H460 lung 101% | HOP-92 NSCLC 78.6% | NCI-H522 lung 79.8% | A549/ATCC NSCLC 99.6% | 786-0 renal 93.7% | COLO 205 colon 122%

C/C(=C(/c1ccc(O)cc1)c1ccc(OCCN2CCCCCC2)cc1)c1ccccc1
inactive: NCI-H23 lung 45.5% | NCI-H226 lung 75.7% | NCI-H322M lung 67% | HOP-62 NSCLC 65.8% | NCI-H460 lung 19.2% | HOP-92 NSCLC 45% | NCI-H522 lung 65.6% | A549/ATCC NSCLC 56.7% | 786-0 renal 35.5%
active: COLO 205 colon -86.5%

COc1cc2c3c(n(CCCNCC4CC4)c(=O)c2cc1OC)-c1cc2c(cc1C3=O)OCO2
inactive: NCI-H226 lung 61.9% | NCI-H322M lung 66.9% | HOP-92 NSCLC 90.8% | COLO 205 colon 38%
active: NCI-H23 lung -52.6% | HOP-62 NSCLC -85.8% | NCI-H460 lung -58.7% | NCI-H522 lung -66.1% | A549/ATCC NSCLC -85.1% | 786-0 renal -98.2%

O=C1[C@H]2Cc3c([nH]c4ccccc34)[C@@H](c3c(Cl)cccc3Cl)N2C(=O)CN1C1CCN(Cc2ccccc2)CC1
active: NCI-H460 lung 8% | 786-0 renal -58.2%
inactive: NCI-H23 lung 104% | NCI-H226 lung 103% | NCI-H322M lung 101% | HOP-62 NSCLC 90.7% | HOP-92 NSCLC 83.8% | NCI-H522 lung 38.2% | A549/ATCC NSCLC 94.2% | COLO 205 colon 101%

COc1ccc(-c2nn(-c3ccccc3)cc2/C=C/C(=O)c2ccc(NC(=O)CCCCCCC(=O)NO)cc2)cc1
inactive: NCI-H23 lung 113% | NCI-H226 lung 112% | NCI-H322M lung 96.3% | HOP-62 NSCLC 107% | NCI-H460 lung 108% | HOP-92 NSCLC 125% | NCI-H522 lung 92.4% | A549/ATCC NSCLC 96% | 786-0 renal 69.8% | COLO 205 colon 115%

COc1ccc(-c2no[n+]([O-])c2Nc2ccccc2Br)cc1
active: NCI-H226 lung -13%
inactive: NCI-H23 lung 91.8% | NCI-H322M lung 96.8% | HOP-62 NSCLC 84.5% | NCI-H460 lung 101% | HOP-92 NSCLC 73% | NCI-H522 lung 81.4% | A549/ATCC NSCLC 102% | 786-0 renal 106% | COLO 205 colon 107%

NNC(=O)c1sc2nc(-c3cnccn3)cc(-c3cccs3)c2c1N
inactive: NCI-H23 lung 98.6% | NCI-H226 lung 89.7% | NCI-H322M lung 74.4% | HOP-62 NSCLC 91.6% | NCI-H460 lung 103% | HOP-92 NSCLC 101% | NCI-H522 lung 101% | A549/ATCC NSCLC 102% | 786-0 renal 108% | COLO 205 colon 102%

CCc1ccc(NC(=O)N[C@@H](Cc2cccc(F)c2)C(=O)N[C@@H]2C(=O)N3CCC[C@H]3C(=O)N3CCCC[C@H]3C(=O)N[C@@H](CO)C(=O)N3C[C@H](C)C[C@H]3C(=O)O[C@H]2C)c(F)c1
inactive: NCI-H23 lung 32.9% | NCI-H322M lung 51.1% | HOP-62 NSCLC 37.8% | NCI-H460 lung 14.4% | NCI-H522 lung 20.1% | A549/ATCC NSCLC 36.3% | 786-0 renal 44.1%
active: NCI-H226 lung -1.86% | HOP-92 NSCLC 2.76% | COLO 205 colon -50.4%

CC(C)=CCc1c(O)c(CC=C(C)C)c2c(c1O)C(=O)C1=C[C@@H]3C[C@H]4C(C)(C)O[C@@](C/C=C(\C)C(=O)O)(C3=O)[C@@]14O2
active: NCI-H23 lung -59.3% | HOP-62 NSCLC -13.7% | NCI-H460 lung -41.8% | HOP-92 NSCLC -21.8% | NCI-H522 lung -51.4% | A549/ATCC NSCLC 4.97% | 786-0 renal -27.6% | COLO 205 colon -94.2%
inactive: NCI-H226 lung 72.1% | NCI-H322M lung 21.7%

N#Cc1c(-c2ccccc2)cc(-c2c[nH]c3ccccc23)nc1-c1c[nH]c2ccccc12
inactive: NCI-H23 lung 95.6% | NCI-H226 lung 89.9% | NCI-H322M lung 105% | HOP-62 NSCLC 92.7% | NCI-H460 lung 106% | HOP-92 NSCLC 92.1% | NCI-H522 lung 97.1% | A549/ATCC NSCLC 98.7% | 786-0 renal 102% | COLO 205 colon 108%

CN(C)C(=O)C1=NC(CO)C(=O)N(c2ccc(Cl)cc2)N1 (stereo not given)
inactive: NCI-H23 lung 104% | NCI-H226 lung 105% | NCI-H322M lung 98.6% | HOP-62 NSCLC 98.9% | NCI-H460 lung 104% | HOP-92 NSCLC 91.4% | NCI-H522 lung 97.1% | A549/ATCC NSCLC 99% | 786-0 renal 93.9% | COLO 205 colon 105%

CCOC(=O)C1=C(C)N=C2Sc3ccccc3N2C1c1ccccc1 (stereo not given)
inactive: NCI-H23 lung 85.2% | NCI-H226 lung 89.2% | NCI-H322M lung 86.8% | HOP-62 NSCLC 101% | NCI-H460 lung 91.2% | HOP-92 NSCLC 75.4% | NCI-H522 lung 73.9% | A549/ATCC NSCLC 82.9% | 786-0 renal 87.7% | COLO 205 colon 96%

c1ccc(-c2c(-c3ccccc3)[n+](Cc3ccc4ccccc4c3)c(-c3ccccc3)n2Cc2ccc3ccccc3c2)cc1
active: NCI-H23 lung -81% | NCI-H226 lung -66.8% | NCI-H322M lung -97% | HOP-62 NSCLC -66.9% | NCI-H460 lung -75.6% | HOP-92 NSCLC -89.8% | NCI-H522 lung -76.2% | A549/ATCC NSCLC -74.3% | 786-0 renal -76.9% | COLO 205 colon -57.8%

COc1ccc(C(=O)c2c(N)c(C#N)cn2-c2cccc(OC)c2)cc1
active: NCI-H522 lung 3.14%
inactive: NCI-H23 lung 49.8% | NCI-H226 lung 63.5% | NCI-H322M lung 62.6% | HOP-62 NSCLC 30.6% | NCI-H460 lung 27.8% | HOP-92 NSCLC 21.7% | A549/ATCC NSCLC 42.9% | 786-0 renal 37.5% | COLO 205 colon 25.3%

O=C(CCCCCCN1CC(=O)N2[C@@H](c3ccc(Cl)c(F)c3)c3[nH]c4ccccc4c3C[C@H]2C1=O)NO
inactive: NCI-H23 lung 95.3% | NCI-H226 lung 101% | NCI-H322M lung 86.1% | HOP-62 NSCLC 78.8% | NCI-H460 lung 79.5% | HOP-92 NSCLC 92.2% | NCI-H522 lung 71.7% | A549/ATCC NSCLC 104% | 786-0 renal 93.9% | COLO 205 colon 97.4%

C#C[C@]1(O)CC[C@H]2[C@@H]3CC=C4c5sc(-c6cccc(F)c6)nc5CC[C@]4(C)[C@H]3CC[C@@]21C
inactive: NCI-H23 lung 84.2% | NCI-H226 lung 83.5% | NCI-H322M lung 73.8% | HOP-62 NSCLC 91.4% | NCI-H460 lung 93.5% | HOP-92 NSCLC 113% | NCI-H522 lung 89.2% | A549/ATCC NSCLC 83.8% | 786-0 renal 65.3% | COLO 205 colon 97.9%

CCOC(=O)C1=C(C)Nc2nc3ccccc3n2C1c1ccccc1 (stereo not given)
inactive: NCI-H23 lung 97% | NCI-H226 lung 104% | NCI-H322M lung 104% | HOP-62 NSCLC 100% | NCI-H460 lung 74.7% | HOP-92 NSCLC 95.7% | NCI-H522 lung 93.3% | A549/ATCC NSCLC 92.7% | 786-0 renal 95.4% | COLO 205 colon 104%

O=C(CSc1nnc(-c2cccs2)n1-c1ccccc1)Nc1ccc(F)cc1
inactive: NCI-H23 lung 102% | NCI-H226 lung 98.3% | NCI-H322M lung 97% | HOP-62 NSCLC 109% | NCI-H460 lung 103% | HOP-92 NSCLC 89.6% | NCI-H522 lung 82.4% | A549/ATCC NSCLC 99.3% | 786-0 renal 103% | COLO 205 colon 105%

COC(=O)[C@@]1(C)CC[C@]2(C)CC[C@]3(C)C(=CC(=O)[C@@H]4[C@@]5(C)Cc6c(n(CC#CCN7CCN(C)CC7)c7ccccc67)C(C)(C)[C@@H]5CC[C@]43C)[C@@H]2C1
inactive: NCI-H23 lung 84.7% | NCI-H226 lung 98.5% | NCI-H322M lung 91.5% | HOP-62 NSCLC 113% | NCI-H460 lung 22.4% | HOP-92 NSCLC 83% | NCI-H522 lung 100% | A549/ATCC NSCLC 69.4% | 786-0 renal 67.8% | COLO 205 colon 94.2%

NCCN1CCN(c2nc(-c3ccccc3)nc3nc(-c4ccccc4)oc23)CC1
active: NCI-H23 lung -42.7% | NCI-H226 lung -57.6% | NCI-H322M lung -41.4% | HOP-62 NSCLC 0.341% | NCI-H460 lung -67.7% | NCI-H522 lung -13.1% | A549/ATCC NSCLC -63.7% | 786-0 renal -83.3% | COLO 205 colon -44.7%
inactive: HOP-92 NSCLC 58.9%
